# In PubChem BioAssay (NCATS):
# Records with an inconclusive call do not appear. Unmarked numbers belong to inactive results. Active and inactive are the calls of the source. Calls come from the whole dose curve; as a rule, active = well fitted cell-killing curve with a large enough effect; inconclusive = small, poorly fitted or top-dose-only effect, or effect the other way; inactive = no such curve, though single readings can be large or run the other way.
# Test: Viability qHTS for spleen associated tyrosine kinase inhibitor (SYKi) naive MV4-11 cells (AID 1963823); note: nearly all actives have a fitted effect of over 40% in size
# Details: MV4-11 AML viability, CellTiter-Glo luminescence, 72 h; series mostly up to 45 µM; viability (% of control): at the top concentration
# In short: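 Compounds were dispensed acoustically onto plates, MV4-11 cells (SYKi-naive) added at 500 per well, and plates incubated 72 hr at 37 C. CellTiter-Glo was added and luminescence measured after 10 min.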
# Potency is the fitted concentration of half-maximal effect.
Compound,viability (% of control),Potency
CC(C)(Cc1ccccc1)NCC(O)c1ccc(O)c(NS(C)(=O)=O)c1 (stereo not given),49.4%,–
CC(=O)O[C@@]12CO[C@@H]1C[C@H](O)[C@@]1(C)C(=O)[C@H](O)C3=C(C)[C@@H](OC(=O)[C@H](O)[C@@H](NC(=O)OC(C)(C)C)c4ccccc4)C[C@@](O)([C@@H](OC(=O)c4ccccc4)[C@H]21)C3(C)C,–,0.0027 µM (active)
CC(/C=C/C1(O)C(C)(C)CC(O)CC1(C)O)OC1OC(CO)C(O)C(O)C1O (stereo not given),72.1% [at 17.3 µM],–
CC(C)OC(=O)OCOP(=O)(COC(C)Cn1cnc2c(N)ncnc21)OCOC(=O)OC(C)C (stereo not given),–,2.31 µM (active)
O=C(/C=C/c1ccccc1)OCC1=CC[C@@H]2C(C(=O)O)=CO[C@@H](O[C@@H]3O[C@H](CO)[C@@H](O)[C@H](O)[C@H]3O)[C@H]12,75.8% [at 17.3 µM],–
COc1cc(O)cc(C)c1C(=O)OC1C(CO)OC(n2ccc(=O)[nH]c2=O)C1OC(C)=O (stereo not given),–,5.63 µM (active)
C[C@H](O)[C@H](O)[C@H]1CNc2nc(N)[nH]c(=O)c2N1,77%,–
Nc1ncnc2c1nc(Cl)n2C1OC2COP(=O)(O)OC2C1O (stereo not given),–,0.517 µM (active)
CC(CCC1C(C(=O)O)=CC(=O)CC1(C)C)O[C@@H]1O[C@H](CO)[C@@H](O)[C@H](O)[C@H]1O (stereo not given in full),78.5%,–
CC1(C)CC2C3=CCC4C5(C)CCC(OC6OC(C(=O)O)C(O)C(O)C6OC6OC(CO)C(O)C(O)C6OC6OC(CO)C(O)C(O)C6O)C(C)(CO)C5CCC4(C)C3(C)CCC2(C)C(OC2OCC(O)C(OC3OC(CO)C(O)C(O)C3O)C2O)C1O (stereo not given),96.2% [at 9.25 µM],–
CC(C)CC1(C(=O)OCc2ccc(O[C@@H]3O[C@H](CO)[C@@H](O)[C@H](O)[C@H]3O)cc2)CC(=O)OC(C(=O)O)CC(=O)OCC2OC(O1)C(OC(=O)/C=C/c1ccc(O)cc1)C(O)C2O (stereo not given in full),90.4% [at 9.25 µM],–
C=C(C(=O)O)C1CC2=C(C)C(=O)CC2C(C)CC1O (stereo not given),–,4.61 µM (active)
Nc1ncnc2c1nc(Cl)n2C1O[C@H](CO)[C@@H](O)[C@H]1O (stereo not given in full),–,0.366 µM (active)
C[C@@H]1O[C@@H](O[C@H]2[C@H](OC(C#N)c3ccc(O)cc3)O[C@H](CO)[C@@H](O)[C@@H]2O)[C@H](O)[C@H](O)[C@H]1O (stereo not given in full),87.8% [at 17.3 µM],–
C[C@H](/C=C/[C@@]1(O)[C@H](C)CC(=O)CC1(C)C)O[C@@H]1O[C@H](CO[C@@H]2OC[C@@H](O)[C@H](O)[C@H]2O)[C@@H](O)[C@H](O)[C@H]1O,72.1% [at 17.3 µM],–
CCCCc1nc(C)c(CC(=S)N(C)C)c(=O)n1Cc1ccc(-c2ccccc2-c2nn[nH]n2)cc1,77.7%,–
CN1c2ccccc2C(=O)N2CCC3c4ccccc4NC3C21 (stereo not given),–,2.55 µM (active)
CCC/C=C/c1cc2c(C=O)c(O)c(CC=C(C)C)cc2o1,–,14.6 µM (active)
C[C@@H]1O[C@@H](O[C@H]2[C@H](OC(=O)[C@]34CCC(C)(C)C[C@H]3C3=CCC5[C@@]6(C)C[C@H](O)[C@H](O[C@@H]7O[C@H](CO[C@@H]8OC[C@H](O)[C@H](O)[C@H]8O)[C@@H](O)[C@H](O)[C@H]7O)C(C)(C)C6CC[C@@]5(C)[C@]3(C)C[C@H]4O)OC[C@@H](O)[C@@H]2O)[C@H](O)[C@H](O[C@@H]2OC[C@](O)(CO)[C@H]2O)[C@H]1O[C@@H]1OC[C@H](O)[C@H](O[C@@H]2OC[C@@H](O)[C@H](O)[C@H]2O)[C@H]1O (stereo not given in full),72% [at 9.25 µM],–
O=C1C(Cc2ccc(O)cc2)N2C(=O)CCN(C(=O)NCc3ccccc3)C2CN1Cc1cccc2ccccc12 (stereo not given),–,1.46 µM (active)

Compound,viability (% of control),Potency
CC1(C)CCCC2(C)C1CC=C1C(=O)OC(O)C12O (stereo not given),54.9%,–
CCC(C)(OC(C)=O)C(=O)O[C@H]1[C@H](OC(C)=O)[C@]2(CO)[C@H](O)[C@H](O)[C@]3(C)C(=CCC4[C@@]5(C)CC[C@H](O[C@@H]6O[C@H](C(=O)O)[C@@H](O)[C@H](O[C@@H]7OC[C@H](O)[C@H](O[C@@H]8OC[C@H](O)[C@H](O)[C@H]8O)[C@H]7O)[C@H]6O[C@@H]6O[C@H](CO)[C@@H](O)[C@H](O)[C@H]6O)C(C)(C)C5CC[C@]43C)[C@@H]2CC1(C)C (stereo not given in full),–,2.75 µM (active)
C/C=C(\C)C(=O)OC[C@H]1O[C@@H](O[C@H]2[C@@H](O[C@H]3O[C@H](COC(=O)/C(C)=C/C)[C@@H](O)[C@H](O)[C@H]3O[C@@H]3O[C@H](CO)[C@@H](O)[C@H](OC(=O)/C(C)=C/C)[C@H]3O)O[C@H](COC(=O)/C(C)=C/C)[C@@H](O)[C@@H]2O)[C@H](O)[C@@H](O)[C@@H]1O,81.6% [at 9.25 µM],–
OC[C@@]1(O)CO[C@@H](OC[C@H]2O[C@@H](OCc3ccccc3)[C@H](O)[C@@H](O)[C@@H]2O)[C@@H]1O,82.7% [at 17.3 µM],–
COc1c(C)c(C(=O)c2ccc(N)c(C(=O)O)c2)n2ccccc12,–,inactive
C=C1CC[C@@H]2[C@](C)(CO)[C@H](O)CC[C@@]2(C)[C@@H]1C/C=C1/C(=O)OCC1O (stereo not given in full),–,2.91 µM (active)
CC1(CCC(=O)O)C(=O)C=CC23CC4CC(OC4(C)C2O)C13 (stereo not given),69.5%,–
OCC(Cc1ccccc1)Nc1nc(Oc2ccc3c(c2)CCC3)nc2c1ncn2Cc1ccc(-c2ccccc2)cc1 (stereo not given),–,18.4 µM (active)
C=C1CC[C@@H]2[C@](C)(CO)[C@H](O)CC[C@@]2(C)[C@@H]1C/C=C1/C(=O)OC[C@@H]1O,–,4.53 µM (active)
CC12CCC3c4ccc(OC5OC(C(=O)O)C(O)C(O)C5O)cc4CCC3C1CCC2O (stereo not given),105%,–
Cc1nc2ccc(CN(C)c3ccc(C(=O)NC(CCC(=O)O)C(=O)O)s3)cc2c(=O)[nH]1 (stereo not given),–,0.0065 µM (active)
COc1ccc2cc(-c3cc(-c4cc(Cl)cc(Cl)c4)nn3C(C)c3ccc(C(=O)NCCC(=O)O)cc3)ccc2c1 (stereo not given),–,23.1 µM (active)
CC1(CO)CC2C(O)C(=O)C3(CO)CC3(C)C2C1 (stereo not given),80.6%,–
C=CC1(C)C=C2CCC3C(C)(C)C(O[C@@H]4O[C@@H](CO)[C@H](O)[C@H]4O)CCC3(C)C2CC1O[C@@H]1O[C@H](C)[C@H](O)[C@H](O)[C@H]1O (stereo not given in full),68.7% [at 17.3 µM],–
C[C@@H]1O[C@@H](O[C@H]2[C@@H]3C=CO[C@@H](O[C@@H]4O[C@H](CO)[C@@H](O)[C@H](O)[C@H]4O)[C@@H]3[C@@]3(CO)O[C@@H]23)[C@H](OC(=O)/C=C/c2ccc(O)c(O)c2)[C@H](O)[C@H]1O,54.4% [at 17.3 µM],–
O=C(OC1C=C(CO)C2C(OC3OC(CO)C(O)C(O)C3O)OC=CC12)c1ccc(O)cc1 (stereo not given),88.6% [at 17.3 µM],–
CNC(=O)c1ccc2cc([C@@]3(O)CCn4cncc43)ccc2c1,77.2%,–
O=C(/C=C/c1ccc(O)cc1)OC[C@]12O[C@H]1[C@@H](O)[C@@H]1C=CO[C@@H](O[C@@H]3O[C@H](CO)[C@@H](O)[C@H](O)[C@H]3O)[C@@H]12,84.5% [at 17.3 µM],–
Nc1c(-c2ccccc2)nc(Cl)c2c(O)n[nH]c(=O)c12,66.1%,–
COC(=O)c1cc(CN2CCN(C(=N)N)CC2)cc(C(=O)N2CCN(C(=O)c3ccc(C(=N)N)cc3)CC2)c1,116%,–
